# Source: PubChem BioAssay
# “And” between values parts separate entries of the source, which are not always exact repeats. Equal entries are not always repeated. For some of these results: Measured potencies and affinities stand elsewhere. The source made the active and inactive calls. Unless noted, how the calls were made is not given here.
# Assays:
# [1] = P. berghei load reduction in hepatocytes – cell-based, HepG2, luciferase luminescence, HepG2 viability, primary screen (AID 624349; in the data active means parasite load remaining mostly below about 12%, no sharp cut-off; inactive means mostly above about 10%;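 further: 100% = mean of DMSO negative control wells on the same plate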); settings: P. berghei liver stage in HepG2, luciferase luminescence, concentration not given here; parasite load remaining: stronger effect = lower value; viability: measured here: HepG2 viability without parasites
# [2] = EMT-state selective cytotoxicity in co-culture – imaging, PC-3E GFP, TEM4-18 mCherry, primary screen (AID 1345086;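 active means compounds killing one labelled cell type while sparing the other, by normalised counts and ratio limits, not self-fluorescent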;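 on all read-outs here: cells exposed to compound for 72 h before imaging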;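 on red/green cell ratio (normalised): normalised mesenchymal count divided by normalised epithelial count so high means epithelial killing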); settings: PC-3E GFP / TEM4-18 mCherry co-culture, imaging cell counts, at 1 µM; for red/green cell ratio (normalised): actives lie on both sides
# [3] = viability loss with induced miR-34 in A549 – imaging, A549 dox-inducible miR-34, nuclei and caspase counts, primary screen (AID 1347080;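 active means compounds whose cell count with miR-34 switched on is under 0.7 times the count with it off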); settings: A549 miR-34 inducible, Hoechst nuclei count, 48 h
# [4] = MELAS cybrid and Rieske KO viability enhancers – cell-based, MELAS cybrids, Rieske KO mouse fibroblasts, CellTiter-Glo, primary screen (AID 1508586;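 active means mean z-score across replicates of 1.96 or higher in either the MELAS or the Rieske mutant cell line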;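 further: z relative to plate mean and SD of compound and empty wells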); settings: low glucose
# [5] = galactose survival enhancers in mitochondrial complex I cybrids – cell-based, galactose medium, ATP luminescence, primary screen (AID 1645843;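 active means z-score of at least 1.8 in each of two replicates, scored against plate mean and spread of sample wells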;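 further: positive z means more ATP and so rescue of galactose-driven cybrid death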); settings: complex I mutant cybrid cells, 72 h, stronger effect = higher value
# [6] = tested on: Aerobactin synthetase IucA (Klebsiella pneumoniae hvKP1); assay: IucA enzyme inhibition, primary screen, biochemical, Spectrum library (AID 1346200); settings: malachite green pyrophosphate, A620, at 8 µM, stronger effect = lower value;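 further: 100% = wells without compound and 0% = wells lacking enzyme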
# [7] = target: Mitogen-activated protein kinase 7 (Homo sapiens) (UniProt Q13164); assay: Gal4-ERK5 driven luciferase induction – cell-based, HTS, primary screen (AID 1508626;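 active means luciferase signal above three times the same-plate solvent-only control wells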;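 further: luciferase driven by Gal4-ERK5 fusion binding five Gal4 sites before minimal TATA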); settings: HeLa Gal4-ERK5 transactivation, 18 h, at 5 µM, stronger effect = higher value
# Sequence of Mitogen-activated protein kinase 7 (Homo sapiens) (Q13164 whole entry, looked up, the tested form may be a part): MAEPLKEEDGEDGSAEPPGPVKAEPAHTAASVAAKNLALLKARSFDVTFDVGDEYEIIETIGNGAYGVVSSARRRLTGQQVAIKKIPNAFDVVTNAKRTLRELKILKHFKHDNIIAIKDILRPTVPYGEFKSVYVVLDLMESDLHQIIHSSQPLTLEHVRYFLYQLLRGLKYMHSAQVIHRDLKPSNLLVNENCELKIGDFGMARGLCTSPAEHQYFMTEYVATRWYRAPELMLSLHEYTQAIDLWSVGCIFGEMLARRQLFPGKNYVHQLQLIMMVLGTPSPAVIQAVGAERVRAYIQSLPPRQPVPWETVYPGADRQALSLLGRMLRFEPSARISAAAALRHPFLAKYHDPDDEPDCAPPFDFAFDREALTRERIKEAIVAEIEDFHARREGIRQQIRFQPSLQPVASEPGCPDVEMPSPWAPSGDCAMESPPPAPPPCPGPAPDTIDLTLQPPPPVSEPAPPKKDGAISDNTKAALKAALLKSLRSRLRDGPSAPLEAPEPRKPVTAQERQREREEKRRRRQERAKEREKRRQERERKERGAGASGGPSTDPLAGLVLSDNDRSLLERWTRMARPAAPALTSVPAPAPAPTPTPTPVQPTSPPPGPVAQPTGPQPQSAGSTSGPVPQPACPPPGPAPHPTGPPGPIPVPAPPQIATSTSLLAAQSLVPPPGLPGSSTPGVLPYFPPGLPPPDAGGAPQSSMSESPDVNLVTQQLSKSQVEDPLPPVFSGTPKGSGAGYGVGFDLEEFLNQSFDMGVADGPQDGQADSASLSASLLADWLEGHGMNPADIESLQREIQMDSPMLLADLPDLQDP
# [8] = blockers of polyQ-driven CASP3 activation – cell-based (AID 1583); settings: polyglutamine-induced caspase-3 activation, cell assay; stronger effect = higher value;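 tested at 10 µM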
# [9] = yeast 75Q aggregation reduction – 75Q-TubU reporter (AID 1593); settings: Yeast 75Q polyglutamine aggregation reporter
# [10] = restoration of touch response, mutant HTT neurons – whole organism, C. elegans mechanosensory neurons, N-terminal huntingtin (AID 1599); settings: C. elegans polyQ-huntingtin mechanosensory neurons, stronger effect = higher value
# [11] = blockers of cytochrome c efflux from mitochondria – biochemical, purified mitochondria (AID 1603); settings: stronger effect = lower value;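 further: mouse liver mitochondria challenged with calcium chloride; signal normalized to the plate average as 100%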
# [12] = polyglutamine aggregate formation blockers (AID 1604); settings: polyglutamine-induced protein aggregation inhibition assay; stronger effect = higher value; tested at 2.5 µM
# [13] = glutamate transport activators, MN-1 cells, MN-1 cell line (AID 1612); settings: MN-1 motor neuron cells, stronger effect = higher value;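 further: tested at 1 µM final; 0% = mean of DMSO vehicle wells on each plate; positive means more glutamate uptake than control and negative means less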
# [14] = 75Q-TubH aggregate inhibition, S. cerevisiae, yeast (AID 1616); settings: S. cerevisiae 75Q-TubH polyglutamine aggregation suppression; stronger effect = higher value
# [15] = compounds altering circadian rhythm period length – cell-based, LOPAC library, luminescence reporter (AID 2774); settings: circadian reporter cells, at 7 µM, actives lie on both sides;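 further: values are relative to mean of DMSO wells on each plate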
# [16] = tested on: Hepatitis C virus NS3 helicase; assay: blockers of NS3h binding to ssDNA – biochemical, fluorescence polarization, LOPAC1280 library, primary screen (AID 687035; in the data active means inhibition above about 37%); settings: Purified HCV NS3 helicase, Cy5-dT15 ssDNA binding fluorescence polarization; stronger effect = higher value; concentration not given here
# [17] = compounds altering Cy5-DNA-NS3h complex signal – biochemical, LOPAC1280, artefact control for HCV NS3 helicase inhibitor project (AID 687037); settings: Cy5-DNA-NS3h complex fluorescence interference counterscreen
# [18] = tested on: Aerobactin synthetase IucA (Klebsiella pneumoniae, hypervirulent); assay: biochemical IucA inhibition screen of LOPAC library by absorbance (AID 1346212); settings: IucA enzyme assay, absorbance (OD) readout; stronger effect = lower value; concentration not given here;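 further: 100% = no compound wells and 0% = no enzyme wells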
# [19] = blockers of cellular phospholipid synthesis – cell-based, LOPAC library, screen 4, primary screen (AID 1347384); settings: animal cells, phospholipid biosynthesis inhibition screen; at 10 µM
# [20] = tested on: Aerobactin synthetase IucA (Klebsiella pneumoniae); assay: inhibition of K. pneumoniae IucA enzyme – biochemical, Tocris library, absorbance (AID 1345561); settings: purified IucA enzyme assay, absorbance (OD) read-out; stronger effect = lower value; concentration not given here;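 further: 100% = enzyme without compound and 0% = no enzyme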
# [21] = measured here: epithelial PC-3E GFP cell survival
# [22] = measured here: mesenchymal TEM4-18 mCherry cell survival
# [23] = measured here: relative caspase fold change +Dox/-Dox
# [24] = measured here: total cells with miR-34 induction, stronger effect = lower value
# [25] = measured here: total cells without miR-34 induction
# [26] = MELAS cybrid survival, CellTiter-Glo 48 h, stronger effect = higher value
# [27] = Rieske KO mouse fibroblast survival, CellTiter-Glo 72 h
compound,measurement,setting,value
C#CCN(C)C(C)Cc1ccccc1 (stereo not drawn),parasite load remaining,[1],54.6% (inactive) and 61.7% (inactive)
same,viability,[1],101% and 170%
same,red/green cell ratio (normalised),[2],1.02 (inactive)
same,normalised cell number,[2]; [21],1.06
same,normalised cell number,[2]; [22],1.07
same,fold change,[3]; stronger effect = lower value,0.923 (inactive) and 0.946 (inactive) and 0.891 (inactive)
same,fold change,[3]; [23],2.5 and 4.7 and 1.31
same,cell count,[3]; [24],9410 and 12100 and 9880
same,cell count,[3]; [25],10200 and 12800 and 11100
same,z-score,[4]; [26],-0.242 (inactive)
same,z-score,[4]; [27],-0.831
same,z-score,[5],0.995 (inactive) and 0.67 (inactive)
CC(=O)O[C@@H]1CC[C@]2(C)C3CC[C@]4(C)C(=O)CCC4C3CC[C@H]2C1 (stereo partly drawn),parasite load remaining,[1],51% (inactive)
same,viability,[1],94%
same,red/green cell ratio (normalised),[2],1.18 (inactive)
same,normalised cell number,[2]; [21],0.95
same,normalised cell number,[2]; [22],1.12
same,activity remaining,[6],99.4% (inactive)
C[C@H]1C[C@@H](O)[C@]2(O)[C@@]13CC(=O)OC[C@@]2(C)[C@](C)(O)C(=O)C3,red/green cell ratio (normalised),[2],1.18 (inactive)
same,normalised cell number,[2]; [21],0.96
same,normalised cell number,[2]; [22],1.13
same,activity remaining,[6],127% (inactive)
same,luciferase signal,[7],188 AU (inactive)
CCCCC[C@H]1C(=O)O[C@H](C)[C@H](NC(=O)c2cccc(NC=O)c2O)C(=O)O[C@@H](C)[C@@H]1OC(=O)CC(C)C,inhibition,[8],29.9%
same,score,[9],0.73
same,rescue above control,[10],-18
same,cytochrome c release ratio,[11],0.26
same,inhibition of aggregation,[12],7.32%
same,glutamate uptake change,[13],3.11%
same,aggregation suppression score,[14],0.0257
same,red/green cell ratio (normalised),[2],0.71 (inactive)
same,normalised cell number,[2]; [21],0.78
same,normalised cell number,[2]; [22],0.55
same,activity remaining,[6],111% (inactive)
same,luciferase signal,[7],60 AU (inactive)
CCC(C)C(=O)O[C@H]1[C@H](O)C2C(CN3CC(C)CCC3[C@@]2(C)O)C2C[C@]34O[C@]5(O)C(OC(=O)C(C)(O)CC)CC[C@@]3(C)C5C(OC(C)=O)[C@@H](OC(C)=O)C4[C@@]21O (stereo partly drawn),inhibition,[8],-14%
same,score,[9],1.53
same,rescue above control,[10],-1.62
same,cytochrome c release ratio,[11],0.8
same,inhibition of aggregation,[12],60.8%
same,glutamate uptake change,[13],12.6%
same,aggregation suppression score,[14],1.64
same,parasite load remaining,[1],35.5% (inactive)
same,viability,[1],65.2%
same,red/green cell ratio (normalised),[2],0.9 (inactive)
same,normalised cell number,[2]; [21],1.11
same,normalised cell number,[2]; [22],1
same,activity remaining,[6],105% (inactive)
C[N+]1(C)CCOC(O)(c2ccc(-c3ccc(C4(O)C[N+](C)(C)CCO4)cc3)cc2)C1 (stereo not drawn),period change,[15],0.02 h (inactive)
same,parasite load remaining,[1],172% (inactive) and 77.5% (inactive)
same,viability,[1],105% and 75.6%
same,inhibition,[16],3% (inactive)
same,fluorescence ratio (interference),[17],1 (inactive)
same,red/green cell ratio (normalised),[2],0.92 (inactive)
same,normalised cell number,[2]; [21],1.15
same,normalised cell number,[2]; [22],1.05
same,remaining activity,[18],108% (inactive)
same,fold change,[3]; stronger effect = lower value,1.02 (inactive) and 0.872 (inactive)
same,fold change,[3]; [23],0.804 and 1.21
same,cell count,[3]; [24],10300 and 8560
same,cell count,[3]; [25],10200 and 9810
same,outcome,[19],inactive
same,z-score,[4]; [26],-0.344 (inactive)
same,z-score,[4]; [27],-0.223
same,z-score,[5],0.135 (inactive)
CN(C)Cc1c[nH]c2ccccc12,parasite load remaining,[1],169% (inactive) and 78.1% (inactive)
same,viability,[1],115% and 79.2%
same,red/green cell ratio (normalised),[2],1.08 (inactive)
same,normalised cell number,[2]; [21],0.84
same,normalised cell number,[2]; [22],0.9
same,fold change,[3]; stronger effect = lower value,0.891 (inactive) and 0.984 (inactive)
same,fold change,[3]; [23],2.07 and 0.28
same,cell count,[3]; [24],8410 and 7970
same,cell count,[3]; [25],9440 and 8100
same,z-score,[4]; [26],-0.265 (inactive)
same,z-score,[4]; [27],0.0463
C[C@@H]1O[C@@H](O[C@H]2CC[C@]3(C=O)C4CC[C@]5(C)[C@@H](C6=CC(=O)OC6)CC[C@]5(O)C4CC[C@]3(O)C2)[C@H](O)[C@H](O)[C@H]1O (stereo partly drawn),parasite load remaining,[1],3.9% (inactive)
same,viability,[1],51%
same,red/green cell ratio (normalised),[2],0.21 (inactive)
same,normalised cell number,[2]; [21],0.1
same,normalised cell number,[2]; [22],0.02
same,activity remaining,[6],95.5% (inactive)
O=c1cccc2n1C[C@H]1CNCC2C1,parasite load remaining,[1],64.2% (inactive)
same,viability,[1],103%
same,red/green cell ratio (normalised),[2],0.78 (inactive)
same,normalised cell number,[2]; [21],1.31
same,normalised cell number,[2]; [22],1.02
same,activity remaining,[6],107% (inactive)
CC(C)=CCCC1(C)C=Cc2c(O)c3c(c(CC=C(C)C)c2O1)OC12C(=CC4CC1C(C)(C)OC2(C/C=C(/C)C(=O)O)C4=O)C3=O (stereo not drawn),inhibition,[8],78.5%
same,score,[9],0.45
same,rescue above control,[10],-1.66
same,cytochrome c release ratio,[11],3.17
same,inhibition of aggregation,[12],100%
same,glutamate uptake change,[13],-92.9%
same,aggregation suppression score,[14],0.449
same,red/green cell ratio (normalised),[2],1.03 (inactive)
same,normalised cell number,[2]; [21],1.09
same,normalised cell number,[2]; [22],1.13
same,activity remaining,[6],120% (inactive)
CC(=O)OCC1=C(C(=O)O)N2C(=O)[C@@H](NC(=O)CCCC(N)C(=O)O)C2SC1 (stereo partly drawn),inhibition,[8],10.9%
same,score,[9],1.28
same,cytochrome c release ratio,[11],1.12
same,inhibition of aggregation,[12],39.4%
same,glutamate uptake change,[13],3.72%
same,aggregation suppression score,[14],1.03
same,parasite load remaining,[1],94.5% (inactive)
same,viability,[1],67%
same,red/green cell ratio (normalised),[2],0.94 (inactive)
same,normalised cell number,[2]; [21],1.04
same,normalised cell number,[2]; [22],0.98
same,activity remaining,[6],111% (inactive)
Cc1cc(OC(=O)N2CCCCC2)c(C(C)C)cc1[N+](C)(C)C,red/green cell ratio (normalised),"[2]; counts scaled to control wells, 1 = unselective",0.97 (inactive)
same,normalised cell number,[2]; [21],1.16
same,normalised cell number,[2]; [22],1.13
same,activity remaining,[6],125% (inactive)
same,luciferase signal,[7],48 AU (inactive)
OCC(O)[C@H]1O[C@@H]2O[C@H](C(Cl)(Cl)Cl)O[C@@H]2[C@H]1O (stereo partly drawn),red/green cell ratio (normalised),[2],0.83 (inactive)
same,normalised cell number,[2]; [21],1.02
same,normalised cell number,[2]; [22],0.85
same,fold change,[3]; stronger effect = lower value,0.871 (inactive)
same,fold change,[3]; [23],0.819
same,cell count,[3]; [24],8180
same,cell count,[3]; [25],9390
C=CCN=C=S,red/green cell ratio (normalised),[2],0.88 (inactive)
same,normalised cell number,[2]; [21],1.07
same,normalised cell number,[2]; [22],0.93
same,fold change,[3]; stronger effect = lower value,1.01 (inactive)
same,fold change,[3]; [23],0.842
same,cell count,[3]; [24],7390
same,cell count,[3]; [25],7280
C=C/C=C\CC1=C[C@@H](OC(=O)[C@@H]2[C@@H](C=C(C)C)C2(C)C)CC1=O,red/green cell ratio (normalised),[2],0.66 (inactive)
same,normalised cell number,[2]; [21],1.35
same,normalised cell number,[2]; [22],0.89
same,fold change,[3]; stronger effect = lower value,0.949 (inactive)
same,fold change,[3]; [23],1.14
same,cell count,[3]; [24],8080
same,cell count,[3]; [25],8520
NCCc1c[nH]c2ccc(C(N)=O)cc12,period change,[15],-0.055 h (inactive)
same,inhibition,[16],-3% (inactive)
same,fluorescence ratio (interference),[17],1 (inactive)
same,remaining activity,[20],111% (inactive)
same,remaining activity,[18],90% (inactive)
same,fold change,[3]; stronger effect = lower value,0.977 (inactive) and 0.883 (inactive)
same,fold change,[3]; [23],1.26 and 0.923
same,cell count,[3]; [24],10000 and 7810
same,cell count,[3]; [25],10300 and 8850
same,outcome,[19],inactive
same,z-score,[5],0.31 (inactive) and 0.705 (inactive)
